Data reported in PubChem BioAssay AID1159580 (chemical genetic matrix, 2015).
Where “and” joins values, the source holds several entries; their conditions need not be identical. Equal values may be shown once. About 2,000 (36%) of roughly 5,500 compounds were called active. Roughly 18% stayed inconclusive and do not appear here. No stated cut-off is given here; in the data, active means normalized growth mostly below about 0.91 (no sharp cut-off); inconclusive means no clear call, values can overlap the other calls; inactive means mostly above about 0.92. This is one part of the list.

Test: chemical genetic growth profiling, strain panel (AID 1159580);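 further: tested at 20 µM; growth read once vehicle control cultures reached saturation at 30 °C; 1 = growth at the plate median or of vehicle wells; lower values mean less growth of the strain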
Settings: growth OD

Measured: normalized growth

Cc1ccc(S(=O)(=O)NC(=O)NN2CCCCCC2)cc1
inactive: S. cerevisiae deletion strains, locus YJR075W, strain HOC1, hits give low values 1.03 | S. cerevisiae deletion strains, locus YKL009W, strain mrt4, hits give low values 1.03 | S. cerevisiae deletion strains, locus YKL068W, hits give low values 0.988 | S. cerevisiae deletion strains, locus YKL085W, strain MDH1 (second series), hits give low values 0.977 | S. cerevisiae deletion strains, locus YKL085W, strain MDH1, hits give low values 0.977 | S. cerevisiae deletion strains, locus YKL160W, strain elf1, hits give low values 0.957 | S. cerevisiae deletion strains, locus YKL190W, strain CNB1, hits give low values 1 | S. cerevisiae deletion strains, locus YKR001C, strain vps1, hits give low values 0.981 | S. cerevisiae deletion strains, locus YKR026C, strain gcn3, hits give low values 0.992 | S. cerevisiae deletion strains, locus YKR091W, strain srl3, hits give low values 0.983 | S. cerevisiae deletion strains, locus YLL001W, strain dnm1, hits give low values 0.982 | S. cerevisiae deletion strains, locus YLL026W, hits give low values 0.995 | S. cerevisiae deletion strains, locus YLL041C, strain sdh2, hits give low values 0.99 | S. cerevisiae deletion strains, locus YLR027C, strain aat2, hits give low values 0.99 | S. cerevisiae deletion strains, locus YLR039C, strain RIC1, hits give low values 0.954 | S. cerevisiae deletion strains, locus YLR058C, strain SHM2, hits give low values 0.992 | S. cerevisiae deletion strains, locus YLR102C, strain apc9, hits give low values 0.985 | S. cerevisiae deletion strains, locus YLR113W, strain HOG1, hits give low values 1.03 | S. cerevisiae deletion strains, locus YLR221C, strain rsa3, hits give low values 1.02 | S. cerevisiae deletion strains, locus YLR258W, strain gsy2, hits give low values 0.98 | S. cerevisiae deletion strains, locus YLR262C, strain YPT6 (second series), hits give low values 0.961 | S. cerevisiae deletion strains, locus YLR262C, strain YPT6, hits give low values 0.962 | S. cerevisiae deletion strains, locus YLR268W, strain sec22, hits give low values 0.983 | S. cerevisiae deletion strains, locus YLR320W, strain mms22, hits give low values 0.996 | S. cerevisiae deletion strains, locus YLR330W, strain CHS5, hits give low values 0.994 | S. cerevisiae deletion strains, locus YLR342W, strain FKS1 (second series), hits give low values 0.941 | S. cerevisiae deletion strains, locus YLR342W, strain FKS1, hits give low values 0.987 | S. cerevisiae deletion strains, locus YLR357W, strain rsc2, hits give low values 0.928 | S. cerevisiae deletion strains, locus YLR370C, strain arc18, hits give low values 0.968 | S. cerevisiae deletion strains, locus YLR371W, strain rom2, hits give low values 0.977 | S. cerevisiae deletion strains, locus YLR384C, strain iki3, hits give low values 0.992 | S. cerevisiae deletion strains, locus YLR418C, strain cdc73, hits give low values 0.989 | S. cerevisiae deletion strains, locus YML016C, strain PPZ1, hits give low values 0.991 | S. cerevisiae deletion strains, locus YML032C, strain rad52, hits give low values 0.992 | S. cerevisiae deletion strains, locus YML120C, strain ndi1, hits give low values 1 | S. cerevisiae deletion strains, locus YML124C, strain tub3, hits give low values 0.988 | S. cerevisiae deletion strains, locus YMR058W, strain fet3, hits give low values 0.994 | S. cerevisiae deletion strains, locus YMR078C, strain ctf18, hits give low values 0.968 | S. cerevisiae deletion strains, locus YMR125W, strain sto1, hits give low values 0.988 | S. cerevisiae deletion strains, locus YMR129W, hits give low values 0.987 | S. cerevisiae deletion strains, locus YMR205C, strain PFK2, hits give low values 1.01 | S. cerevisiae deletion strains, locus YMR223W, strain ubp8, hits give low values 0.97 | S. cerevisiae deletion strains, locus YMR231W, strain pep5, hits give low values 0.986 | S. cerevisiae deletion strains, locus YMR263W, strain SAP30, hits give low values 0.998 | S. cerevisiae deletion strains, locus YMR307W, strain GAS1, hits give low values 0.956 and 1 | S. cerevisiae deletion strains, locus YNL067W, strain RPL9B, hits give low values 1.02 | S. cerevisiae deletion strains, locus YNL071W, strain lat1, hits give low values 0.99 | S. cerevisiae deletion strains, locus YNL128W, strain TEP1, hits give low values 0.988 | S. cerevisiae deletion strains, locus YNL153C, strain GIM3, hits give low values 1.05 and 1 | S. cerevisiae deletion strains, locus YNL175C, strain NOP13, hits give low values 0.991 | S. cerevisiae deletion strains, locus YNL183C, strain NPR1, hits give low values 0.946 | S. cerevisiae deletion strains, locus YNL197C, strain WHI3, hits give low values 0.974 | S. cerevisiae deletion strains, locus YNL209W, strain ssb2, hits give low values 0.968 | S. cerevisiae deletion strains, locus YNL224C, strain SQS1, hits give low values 1 | S. cerevisiae deletion strains, locus YNL233W, strain BNI4, hits give low values 1.04 | S. cerevisiae deletion strains, locus YNL248C, strain rpa49, hits give low values 0.961 | S. cerevisiae deletion strains, locus YNL250W, strain rad50, hits give low values 0.949 | S. cerevisiae deletion strains, locus YNL271C, strain bni1, hits give low values 0.983 | S. cerevisiae deletion strains, locus YNL298W, strain CLA4, hits give low values 0.965 | S. cerevisiae deletion strains, locus YNL307C, strain MCK1, hits give low values 0.983 | S. cerevisiae deletion strains, locus YNL322C, strain KRE1 (second series), hits give low values 0.965 | S. cerevisiae deletion strains, locus YNL322C, strain KRE1, hits give low values 1 | S. cerevisiae deletion strains, locus YNR049C, strain mso1, hits give low values 0.967 | S. cerevisiae deletion strains, locus YNR052C, strain pop2, hits give low values 0.974 | S. cerevisiae deletion strains, locus YOL006C, strain TOP1, hits give low values 1.02 | S. cerevisiae deletion strains, locus YOL012C, strain htz1 1.06 | S. cerevisiae deletion strains, locus YOL147C, strain pex11, hits give low values 0.975 | S. cerevisiae deletion strains, locus YOR001W, strain rrp6, hits give low values 1.03 | S. cerevisiae deletion strains, locus YOR061W, strain CKA2, hits give low values 0.994 | S. cerevisiae deletion strains, locus YOR069W, strain VPS5, hits give low values 0.994 | S. cerevisiae deletion strains, locus YOR070C, strain gyp1, hits give low values 0.979 | S. cerevisiae deletion strains, locus YOR080W, strain dia2, hits give low values 0.979 | S. cerevisiae deletion strains, locus YOR083W, strain WHI5 (second series), hits give low values 0.971 | S. cerevisiae deletion strains, locus YOR083W, strain WHI5, hits give low values 0.927 | S. cerevisiae deletion strains, locus YOR106W, strain vam3, hits give low values 0.984 | S. cerevisiae deletion strains, locus YOR136W, strain idh2, hits give low values 0.984 | S. cerevisiae deletion strains, locus YOR144C, strain elg1, hits give low values 0.974 | S. cerevisiae deletion strains, locus YOR184W, strain ser1, hits give low values 1 | S. cerevisiae deletion strains, locus YOR231W, strain MKK1, hits give low values 1 | S. cerevisiae deletion strains, locus YOR265W, strain rbl2, hits give low values 1 | S. cerevisiae deletion strains, locus YOR270C, strain vph1, hits give low values 1.02 | S. cerevisiae deletion strains, locus YOR290C, strain snf2, hits give low values 0.957 | S. cerevisiae deletion strains, locus YOR316C, strain cot1, hits give low values 0.992 | S. cerevisiae deletion strains, locus YPL051W, strain arl3, hits give low values 0.969 | S. cerevisiae deletion strains, locus YPL078C, strain atp4, hits give low values 0.98 | S. cerevisiae deletion strains, locus YPL106C, strain sse1, hits give low values 0.957 | S. cerevisiae deletion strains, locus YPL240C, strain hsp82, hits give low values 0.988 | S. cerevisiae deletion strains, locus YPL241C, strain CIN2, hits give low values 0.999 | S. cerevisiae deletion strains, locus YPL256C, strain CLN2, hits give low values 1.01 | S. cerevisiae deletion strains, locus YPR119W, strain clb2, hits give low values 0.983 | S. cerevisiae deletion strains, locus YPR141C, strain kar3, hits give low values 0.976 | S. cerevisiae deletion strains, locus YPR163C, strain tif3, hits give low values 0.982 | S. cerevisiae deletion strains, locus YPR167C, strain met16, hits give low values 0.991 | S. cerevisiae deletion strains, strain wtn01, hits give low values 1.01 | S. cerevisiae strains, strain wild type, hits give low values 1
